± gives the standard deviation.
Experiments:
Details in all cases: modulator concentration 10 µM
[1] = system: RAW-Dual (murine macrophage reporter line); assay: NF-kB reporter (SEAP) activity fold change vs agonist alone; higher = enhanced NF-kB activity
Outline: (§1)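 Compound reached 10 μM final in each well by pin transfer, onto RAW-Dual murine macrophage reporter cells seeded at 50 000 per well in 384-well plates. After 1 hour at 37 °C, the cells were stimulated overnight with a PRR agonist. SEAP in the supernatant was read with QUANTI-Blue at 620 nm absorbance for NF-κB, and Lucia luciferase was read with QUANTI-Luc luminescence for IRF. Each signal was turned into fold change against the mean agonist-only control on the same plate, and two replicate plates were averaged with propagated errors.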

[2] = system: RAW-Dual (murine macrophage reporter line); assay: IRF reporter (Lucia luciferase) activity fold change vs agonist alone; higher = enhanced IRF activity
Outline: as §1

[3] = system: RAW-Dual (murine macrophage reporter line); assay: viability score (confluency relative to resting cells, overnight) (fraction); higher = more viable, active = viable (0.7 or more)
Outline: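 RAW-Dual macrophages in 384-well plates were incubated overnight with compound, final concentration 10 μM. Confluency images from IncuCyte were processed in IncuCyte software into two masks covering all imaged wells. The viability score is each well's confluency relative to resting cells, and a compound met the cutoff when both masks exceeded 70% of resting cells.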

[4] = agonist: CpG ODN 1826 0.5 ug/mL

Row | Compound | NF-kB reporter [1, 4] | NF-kB reporter ([1]; agonist: LPS 0.1 ug/mL) | NF-kB reporter ([1]; agonist: MPLA […]) | IRF reporter ([2]; agonist: 3'3'-cGAMP 10 ug/mL) | IRF reporter ([2]; agonist: LPS 0.1 ug/mL) | IRF reporter ([2]; agonist: MPLA […]) | viability score [3]
1 | CC(=O)OC1(C(C)=O)CCC2C3C=C(C)C4=CC(=O)CCC4(C)C3CCC21C (stereo not given) | 1.18 ± 0.088 | 1.08 ± 0.054 | 1.21 ± 0.026 | 1.04 ± 0.069 | 0.875 ± 0.1 | 0.986 ± 0.14 | 0.995 (active)
2 | COc1c2occc2cc2ccc(=O)oc12 | 1.44 ± 0.21 | 1.21 ± 0.11 | 0.907 ± 0.051 | 0.91 ± 0.029 | 1.3 ± 0.15 | 1.04 ± 0.08 | 0.989 (active)
3 | Nc1ccc(C=Cc2ccccc2)cc1 | 0.964 ± 0.097 | 0.776 ± 0.038 | 0.976 ± 0.034 | 0.174 ± 0.012 | 0.857 ± 0.089 | 0.719 ± 0.056 | 0.973 (active)
4 | COC1CCN(C2CN(C(=O)CCn3cnc4ccccc4c3=O)C2)CC1 | 1.05 ± 0.052 | 1.08 ± 0.092 | 0.882 ± 0.044 | 1.01 ± 0.052 | 1.27 ± 0.076 | 1.13 ± 0.24 | 0.994 (active)
5 | COc1ccc(C2Oc3cc(OC)cc(OC)c3CC2O)cc1 (stereo not given) | 1.01 ± 0.24 | 1.01 ± 0.07 | 1.81 ± 0.81 | 0.881 ± 0.057 | 1.12 ± 0.27 | 1.04 ± 0.1 | 1.01 (active)
6 | Cn1ncc(Cl)c1-c1cc(C(=O)N[C@H](CN)Cc2ccc(F)c(F)c2)oc1Cl | 1.13 ± 0.34 | 1.49 ± 0.11 | 1.48 ± 0.14 | 0.363 ± 0.014 | 0.597 ± 0.064 | 0.827 ± 0.079 | 0.661 (inactive)
7 | Oc1c(Cl)cc(Cl)cc1Sc1cc(Cl)cc(Cl)c1O | 1.18 ± 0.11 | 0.917 ± 0.061 | 3.21 ± 0.07 | 0.564 ± 0.031 | 1.03 ± 0.16 | 1.1 ± 0.21 | 0.441 (inactive)
8 | Cc1[nH]c(=O)c(C#N)cc1-c1ccncc1 | 1.34 ± 0.19 | 1.26 ± 0.28 | 2.34 ± 1.3 | 0.895 ± 0.027 | 1.31 ± 0.15 | 1.34 ± 0.2 | 0.99 (active)
9 | CNC(=O)c1ccc(Nc2ncc(C(F)(F)F)c(NCc3nccnc3N(C)S(C)(=O)=O)n2)cc1 | 1.25 ± 0.37 | 0.169 ± 0.013 | 2.19 ± 0.34 | 0.0196 ± 0.0024 | 0.0319 ± 0.0037 | 0.0361 ± 0.006 | 0.749 (active)
10 | CCNc1nc(S)nc(NC(C)C)n1 | 1.13 ± 0.085 | 1.03 ± 0.051 | 1.02 ± 0.024 | 0.731 ± 0.041 | 0.98 ± 0.13 | 0.927 ± 0.11 | 0.991 (active)
11 | Cc1ccccc1C(OCCN(C)C)c1ccccc1.O=C(O)CC(O)(CC(=O)O)C(=O)O (stereo not given) | 1.35 ± 0.36 | 1.34 ± 0.23 | 2.11 ± 1 | 0.582 ± 0.024 | 1.51 ± 0.14 | 1.25 ± 0.12 | 0.981 (active)
12 | O=C(NCCCn1ccc2cccnc21)c1ccccc1C(F)(F)F | 0.946 ± 0.091 | 1.1 ± 0.092 | 1.03 ± 0.18 | 1.06 ± 0.056 | 1.16 ± 0.1 | 1.45 ± 0.15 | 0.978 (active)
13 | C=C(C)COc1ccc(-c2ncncc2-c2ccccc2)c(O)c1 | 1.08 ± 0.18 | 0.985 ± 0.088 | 0.963 ± 0.082 | 0.996 ± 0.029 | 1.14 ± 0.17 | 1.27 ± 0.13 | 1 (active)
14 | Clc1ccc(C2C=C(c3ccccc3)Nc3ncnn32)cc1 (stereo not given) | 1.08 ± 0.11 | 0.939 ± 0.091 | 0.986 ± 0.057 | 0.886 ± 0.17 | 1.1 ± 0.097 | 0.945 ± 0.062 | 1 (active)
15 | O=C(C=Cc1ccc2c(c1)OCO2)NCc1ccccn1 | 0.994 ± 0.16 | 1.08 ± 0.089 | 0.897 ± 0.069 | 0.933 ± 0.041 | 1.27 ± 0.27 | 1.28 ± 0.15 | 0.994 (active)
16 | CCN(CCO)CCCC(C)Nc1ccnc2cc(Cl)ccc12.O=S(=O)(O)O (stereo not given) | 0.877 ± 0.037 | 0.984 ± 0.08 | 1.44 ± 0.24 | 0.984 ± 0.049 | 1.08 ± 0.28 | 1.15 ± 0.42 | 1 (active)
17 | OCC(CO)N[C@H]1C[C@](O)(CO)[C@@H](O)[C@H](O)[C@H]1O | 0.913 ± 0.054 | 0.924 ± 0.074 | 0.916 ± 0.046 | 0.908 ± 0.058 | 1.04 ± 0.065 | 0.884 ± 0.07 | 1 (active)
18 | CCN(C=Nc1sc2c(c1C#N)CC(C)(C)NC2(C)C)CC | 0.759 ± 0.059 | 0.93 ± 0.054 | 0.901 ± 0.093 | 0.969 ± 0.044 | 1.24 ± 0.071 | 1.29 ± 0.22 | 0.992 (active)
19 | Nc1cccc(O)c1 | 0.98 ± 0.099 | 1.08 ± 0.069 | 1.03 ± 0.023 | 0.983 ± 0.09 | 0.946 ± 0.092 | 0.938 ± 0.11 | 0.997 (active)
20 | CCCCNC(=O)Cc1ccc(Br)cc1 | 0.947 ± 0.15 | 0.904 ± 0.11 | 0.913 ± 0.11 | 0.986 ± 0.052 | 1.29 ± 0.25 | 1.4 ± 0.33 | 0.989 (active)
21 | CC(C)(C)c1cc(C(=O)Oc2cccc3cccnc23)cc(C(C)(C)C)c1 | 0.895 ± 0.05 | 0.976 ± 0.06 | 0.923 ± 0.064 | 0.938 ± 0.034 | 1.25 ± 0.097 | 1.23 ± 0.12 | 1 (active)
22 | CC1CCc2c(oc3ccc(NS(=O)(=O)c4ccc(F)cc4)cc23)C1 (stereo not given) | 0.607 ± 0.1 | 0.626 ± 0.075 | 0.918 ± 0.032 | 0.853 ± 0.035 | 0.643 ± 0.11 | 1.76 ± 0.23 | 0.144 (inactive)
23 | NC(=O)CC[C@H](N)C(=O)O | 0.931 ± 0.076 | 0.998 ± 0.096 | 0.982 ± 0.023 | 0.949 ± 0.082 | 0.998 ± 0.039 | 1.04 ± 0.11 | 1.01 (active)
24 | COc1ccc(Nc2nc(Nc3ccc(F)cc3)nc(N3CCOCC3)n2)cc1OC | 0.409 ± 0.059 | 1.61 ± 0.14 | 2.96 ± 0.16 | 0.413 ± 0.036 | 1.36 ± 0.17 | 2.15 ± 0.54 | 0.905 (active)
25 | [O-][n+]1cccc(CO)c1 | 1.58 ± 0.067 | 1.96 ± 0.16 | 3.03 ± 0.16 | 1.14 ± 0.054 | 1 ± 0.19 | 1.4 ± 0.42 | 0.987 (active)
